Activity calls are given as the source filed them. Unless noted, how the calls were made is not given here.
Key:
[1] = A549 cell viability effects, profiling panel, calcein-AM fluorescence, 48 h, basal (AID 1162); conditions: higher = more signal; further: test concentration not given here
[2] = adipocyte viability effects, profiling panel, cell-based, 3T3-L1 adipocytes, calcein-AM fluorescence, 48 h, basal (AID 1163); conditions: 3T3-L1 adipocytes viability, higher = more signal; further: test concentration not given here
[3] = HepG2 cell viability effects, profiling panel, calcein-AM fluorescence, 48 h, basal (AID 1164); conditions: higher = more signal; further: test concentration not given here
[4] = MM1S cell viability effects, profiling panel, calcein-AM fluorescence, 48 h, basal (AID 1165); conditions: higher = more signal;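 further: viability of MM1S multiple myeloma cells under basal unstimulated conditions; test concentration not given here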
[5] = basal RPMI8226 viability, no added stimulus, profiling panel, cell-based, calcein-AM fluorescence, 48 h, PK04 Diversity Set (AID 1166); conditions: RPMI8226 myeloma viability, higher = more signal;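 further: cells grown under basal conditions without added stimulus; test concentration not given here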
[6] = basal HepG2 mitochondrial membrane potential changes, profiling panel, cell-based, JC-1 fluorescence, 24 h, 100 nL compound (AID 1167); conditions: higher = more signal; further: test concentration not given here
[7] = basal 3T3-L1 adipocyte mitochondrial potential changes, profiling panel, cell-based, JC-1 fluorescence, 3T3-L1 adipocytes, 24 h, 100 nL compound (AID 1168); conditions: JC-1 mitochondrial fluorescence, higher = more signal, called active from +8 up or from −8 down; further: test concentration not given here
[8] = basal RPMI8226 mitochondrial membrane potential changes, profiling panel, cell-based, JC-1 fluorescence, 24 h, 100 nL compound (AID 1169); conditions: RPMI8226 myeloma, JC-1 mitochondrial potential fluorescence, higher = more signal; further: test concentration not given here
[9] = basal MM1S mitochondrial membrane potential changes, profiling panel, cell-based, JC-1 fluorescence, 24 h, 100 nL compound (AID 1170); conditions: higher = more signal; further: test concentration not given here
[10] = A549 lung cancer cell viability effects, profiling panel, resazurin fluorescence, 24 h, PK04 Diversity Set (AID 1171); conditions: higher = more signal, called active from +8 up or from −8 down; further: test concentration not given here
[11] = HepG2 liver cancer cell viability effects, profiling panel, resazurin fluorescence, 24 h, PK04 Diversity Set (AID 1172); conditions: higher = more signal; further: test concentration not given here
[12] = basal S. cerevisiae growth modulation, no modifier, primary screen, OD600, strain BY4716, 24 h, basal condition (AID 1173); conditions: OD600, 24 h, higher = more signal, called active from +8 up or from −8 down
[13] = MM1S myeloma cell viability, profiling panel, resazurin fluorescence, basal, 24 h, PK04 Diversity Set (AID 1174); conditions: higher = more signal, called active from +8 up or from −8 down;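 further: MM1S multiple myeloma cell line; test concentration not given here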
[14] = target: Dihydroorotate dehydrogenase (quinone), mitochondrial (Plasmodium falciparum (isolate 3D7)) (UniProt Q08210); test: PfDHODH enzyme inhibitors, primary screen, biochemical, C-terminal His tag, absorbance 600 nm (AID 1175); conditions: DCIP absorbance 600 nm, higher = more signal, called active from +8 up or from −8 down;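 further: recombinant parasite enzyme with a five histidine tag at its C terminus; test concentration not given here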
[15] = P. aeruginosa biofilm formation inhibitors, primary screen, strain PAO1, LB-PBS medium, absorbance 600 nm (AID 1176); further: test concentration not given here; conditions: P. aeruginosa PAO1 growth/biofilm, A600, 12 h; higher = more signal
[16] = S. cerevisiae RM11-1a growth modifiers, primary screen, strain RM11-1a, OD600, basal, 24 h (AID 1177); conditions: OD600, 24 h, higher = more signal, called active from +8 up or from −8 down;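 further: cultures grown under basal conditions with no added stressor; test concentration not given here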
[17] = E. coli acrAB mutant growth effects, primary screen, E. coli filamentation inducers, strain DRC39, OD650, 24 h (AID 1178); conditions: higher = more signal, called active from +8 up or from −8 down;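 further: growth measured as culture turbidity by optical density at 650 nm; test concentration not given here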
[18] = E. coli acrAB mutant growth effects, primary screen, E. coli filamentation inducers, strain DRC39, OD650, 48 h (AID 1179);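 further: screen aims at cell division blockers that make cells filament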; conditions: E. coli DRC39 delta-acrAB growth, higher = more signal, called active from +8 up or from −8 down
[19] = RPMI8226 myeloma cell viability, profiling panel, resazurin fluorescence, basal, 24 h, PK04 Diversity Set (AID 1180); conditions: higher = more signal;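 further: RPMI8826 multiple myeloma cell line at 5000 cells per well; test concentration not given here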
[20] = target: E3 ubiquitin-protein ligase XIAP (Homo sapiens) (UniProt P98170); test: XIAP binders, primary screen, biophysical, small-molecule microarray, fluorescence 635 nm (AID 1181); conditions: small-molecule microarray binding, higher = more signal;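 further: score merges 667 nm emission and signal to noise over triplicate slides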
Sequence of E3 ubiquitin-protein ligase XIAP (Homo sapiens) (P98170 whole entry, looked up): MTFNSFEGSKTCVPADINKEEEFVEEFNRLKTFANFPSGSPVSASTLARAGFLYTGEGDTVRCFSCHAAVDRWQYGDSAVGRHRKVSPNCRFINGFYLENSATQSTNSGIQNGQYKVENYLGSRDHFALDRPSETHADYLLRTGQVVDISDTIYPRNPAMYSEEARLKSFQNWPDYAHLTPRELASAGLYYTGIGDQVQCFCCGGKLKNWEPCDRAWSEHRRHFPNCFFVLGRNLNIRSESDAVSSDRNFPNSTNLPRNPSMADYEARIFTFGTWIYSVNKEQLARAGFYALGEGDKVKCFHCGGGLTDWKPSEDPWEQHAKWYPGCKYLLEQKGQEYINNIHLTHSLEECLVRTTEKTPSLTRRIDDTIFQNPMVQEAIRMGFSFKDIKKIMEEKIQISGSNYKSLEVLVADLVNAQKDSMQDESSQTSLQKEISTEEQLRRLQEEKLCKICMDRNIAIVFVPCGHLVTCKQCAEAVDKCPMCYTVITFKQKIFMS

Sequence of Dihydroorotate dehydrogenase (quinone), mitochondrial (Plasmodium falciparum (isolate 3D7)) (Q08210 whole entry, looked up): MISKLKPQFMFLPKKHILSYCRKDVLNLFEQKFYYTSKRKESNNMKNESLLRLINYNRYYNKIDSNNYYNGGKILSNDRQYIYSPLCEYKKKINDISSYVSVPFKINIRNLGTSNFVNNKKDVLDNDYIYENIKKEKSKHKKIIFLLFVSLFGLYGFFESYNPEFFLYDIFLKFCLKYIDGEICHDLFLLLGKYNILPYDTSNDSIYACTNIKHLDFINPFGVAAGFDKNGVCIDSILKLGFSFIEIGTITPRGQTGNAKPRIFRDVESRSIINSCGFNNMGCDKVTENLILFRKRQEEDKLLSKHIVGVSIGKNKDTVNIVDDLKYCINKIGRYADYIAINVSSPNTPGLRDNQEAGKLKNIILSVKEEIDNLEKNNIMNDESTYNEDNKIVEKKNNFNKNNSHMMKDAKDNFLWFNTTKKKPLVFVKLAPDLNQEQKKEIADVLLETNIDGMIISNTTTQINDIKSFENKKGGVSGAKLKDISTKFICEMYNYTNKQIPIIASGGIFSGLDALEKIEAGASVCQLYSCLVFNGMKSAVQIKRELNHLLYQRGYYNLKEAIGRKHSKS

Structure (SMILES) | z-score [1] | z-score [2] | z-score [3] | z-score [4] | z-score [5] | z-score [6] | z-score [7] | z-score [8] | z-score [9] | z-score [10] | z-score [11] | z-score [12] | z-score [13] | composite z-score [14] | z-score [15] | z-score [16] | z-score [17] | z-score [18] | z-score [19] | composite z-score [20]
CO[C@H]1O[C@H](CO)[C@@H](OC(=O)Nc2ccccc2-c2ccccc2)[C@H](OC(=O)Nc2ccc3c(c2)OCO3)[C@H]1OC(=O)Nc1ccc2c(c1)OCO2 | 0.673 | -0.31 | -0.521 | -1.02 | -2.75 | 0.844 | 1.48 (inactive) | -1.01 | 0.823 | 0.262 (inactive) | -0.396 | 1.66 (inactive) | -0.262 (inactive) | -0.763 (inactive) | 3.65 (inactive) | 2.5 (inactive) | 1.2 (inactive) | 0.0265 (inactive) | -0.564 | 0.25
Cc1cc(C)c(C(O)C2C=CC3C(=O)N(c4ccccc4)C(=O)C3N2Nc2ccc(C(C)C)cc2)c(C)c1 (stereo not given) | -0.314 | 0.669 | 0.273 | -0.0101 | -0.792 | -1.37 | -1.13 (inactive) | -0.698 | 0.19 | -1.72 (inactive) | -1.47 | 0.626 (inactive) | -1.8 (inactive) | 0.68 (inactive) | 1.28 (inactive) | 1.58 (inactive) | -0.841 (inactive) | -0.876 (inactive) | -1.08 | -0.387
CCOC(=O)C[C@H]1[C@H](OC(=O)c2ccccc2-c2ccccc2)[C@@H](NC(=O)c2ccc(-c3ccccc3)cc2)c2cc(OCCCO)ccc2N1C(=O)c1ccc2ccccc2n1 | -0.137 | -0.163 | 0.336 | 0.402 | -0.485 | -0.149 | 1.18 (inactive) | 0.0491 | -0.63 | 0.524 (inactive) | -0.0523 | 0.662 (inactive) | 0.128 (inactive) | -0.0558 (inactive) | 0.318 (inactive) | 0.752 (inactive) | -0.447 (inactive) | -0.0565 (inactive) | 0.636 | 0.0891
COC(=O)c1c2oc(c1C(=O)OC)C(=O)N(Cc1ccccc1)Cc1cn(nn1)C[C@H](Cc1ccccc1)NC(=O)N[C@H](CO)CC2 | 2.05 | 0.92 | 0.377 | 1.18 | 1.75 | 1.9 | -0.397 (inactive) | -0.201 | -0.62 | 1.27 (inactive) | 1.18 | -1.78 (inactive) | 0.312 (inactive) | -0.519 (inactive) | 0.231 (inactive) | -1.38 (inactive) | 1.33 (inactive) | 1.89 (inactive) | 1.16 | 0.725
COC(=O)c1ccc([C@H](NC(=O)c2ccco2)[C@]2(C)C[C@H]2C2CCCCC2)cc1 | -1.13 | -1.2 | -2.43 | -2.65 | -3.28 | -2.5 | -1.02 (inactive) | -0.89 | -1.12 | -2.55 (inactive) | -2.18 | 1.23 (inactive) | -0.806 (inactive) | -0.751 (inactive) | 0.619 (inactive) | 0.158 (inactive) | -0.827 (inactive) | -0.565 (inactive) | -2.26 | -0.0668
C[N+](C)(C)CCCCCCNC(=O)[C@H]1C[C@H]2C(=O)N[C@@H](Cc3ccccc3)C(=O)N2[C@H]1c1ccc(O)cc1 | -0.367 | -1.42 | 0.557 | 0.401 | 0.757 | -0.216 | 0.508 (inactive) | 0.21 | -0.79 | -0.0203 (inactive) | -0.324 | 0.119 (inactive) | 0.13 (inactive) | -0.673 (inactive) | -0.546 (inactive) | -0.0281 (inactive) | 0.962 (inactive) | 1.3 (inactive) | 0.201 | -0.162
CC(C)(C)N1CC=CC23O[C@@H]4C=CCOC(=O)[C@@H]4[C@H]2C(=O)N(CCCCCCO)[C@@H]3C1=O (stereo not given in full) | -0.127 | -0.739 | -0.165 | 1.53 | 0.0749 | -0.403 | 0.567 (inactive) | 0.799 | -0.112 | -0.0435 (inactive) | -0.303 | -0.093 (inactive) | 0.448 (inactive) | -0.817 (inactive) | -0.608 (inactive) | -0.957 (inactive) | 0.226 (inactive) | 0.254 (inactive) | 0.29 | 0.0385
CO[C@]12C=C(Br)[C@@H](C[C@@H]1c1cccc(C)c1)[C@@]1(CO1)C2=O | -0.406 | 0.287 | -0.932 | -2.16 | -0.643 | -1.11 | -0.295 (inactive) | -0.107 | -0.693 | 0.862 (inactive) | 1.17 | -5.41 (inactive) | -0.674 (inactive) | 0.227 (inactive) | -0.447 (inactive) | -0.338 (inactive) | 0.632 (inactive) | 0.378 (inactive) | 0.478 | -0.148
